Assay results from PubChem BioAssay (NCI).
The panel holds about 79,000 compounds, 15% with a hit somewhere; the sample as a whole holds those more often. Unmarked numbers belong to inactive results. Activity calls are given as the source filed them. Rule as the data show it: active = growth inhibition above about 70%; inactive = the rest.

Tests used:
[1] = NCI Yeast Anticancer Drug Screen. Data for the rad50 strain (AID 155);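 also: 0% = growth of vehicle-only cultures of the same strain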; conditions: S. cerevisiae rad50 strain growth inhibition, active compounds read high
Method in brief: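 Genetically altered yeast (DNA repair pathway); compound treatment; growth inhibition vs vehicle ctrl.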

[2] = NCI Yeast Anticancer Drug Screen. Data for the mec2-1 strain (AID 157); conditions: S. cerevisiae mec2-1 strain, active compounds read high
Method in brief: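 mec2-1 yeast strain, carrying an alteration in DNA damage repair or cell cycle control, was exposed to compounds; growth inhibition was measured relative to vehicle-treated controls.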

[3] = NCI Yeast Anticancer Drug Screen. Data for the sgs1 mgt1 strain (AID 161);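 also: 0% = growth of cultures given vehicle only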; conditions: S. cerevisiae sgs1 mgt1 strain, active compounds read high
Method in brief: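 Compounds are added to genetically altered yeast, and growth is compared with cultures given vehicle alone to give percent inhibition.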

[4] = NCI Yeast Anticancer Drug Screen. Data for the cln2 rad14 strain (AID 165);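 also: 0% = growth equal to vehicle treated cultures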; conditions: S. cerevisiae cln2 rad14 strain, active compounds read high
Method in brief: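 Yeast carrying cln2 and rad14 alterations (cell cycle control and DNA damage repair) were exposed to compounds. Growth inhibition was measured against vehicle-treated controls.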

[5] = NCI Yeast Anticancer Drug Screen. Data for the bub3 strain (AID 167); conditions: S. cerevisiae bub3 mutant strain, active compounds read high
Method in brief: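 Yeast carrying a defined mutation is treated with each compound, and growth is compared with that of vehicle-exposed cells to give inhibition.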

[6] = NCI Yeast Anticancer Drug Screen. Data for the mlh1 rad18 strain (AID 175); conditions: S. cerevisiae mlh1 rad18 strain growth inhibition, active compounds read high
Method in brief: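 Growth inhibition of the yeast strain was measured after compound exposure and expressed relative to vehicle-treated controls. The strain carries defined defects in DNA damage repair.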

[7] = at 5.0 µM (retest, dose inferred, filed as 0.5)
[8] = at 50.0 µM (retest, dose inferred, filed as 5.0)

Structure (SMILES)	growth inhibition [1, 7]	growth inhibition [1, 8]	growth inhibition ([1]; at 50.0 µM)	growth inhibition [2, 7]	growth inhibition [2, 8]	growth inhibition ([2]; at 50.0 µM)	growth inhibition [3, 7]	growth inhibition [3, 8]	growth inhibition ([3]; at 50.0 µM)	growth inhibition [4, 7]	growth inhibition [4, 8]	growth inhibition ([4]; at 50.0 µM)	growth inhibition [5, 7]	growth inhibition [5, 8]	growth inhibition ([5]; at 50.0 µM)	growth inhibition [6, 7]	growth inhibition [6, 8]	growth inhibition ([6]; at 50.0 µM)
Cc1cc(CCN)c(C)c2c1oc1ccccc12	-9%	95% (active)	98.5% (active)	-7%	88% (active)	70.2% (active)	-7%	99% (active)	98.8% (active)	-5%	98% (active)	62.8%	-22%	96% (active)	93% (active)	-6%	98% (active)	98.6% (active)
CCC[CH2][Sn]1([CH2]CCC)[O]CC(CN2CCOCC2)[O]1 (stereo not given)	27%	34%	87.7% (active)	17%	35%	91% (active)	34%	41%	91% (active)	26%	31%	88.8% (active)	22%	27%	90.3% (active)	45%	44%	88.8% (active)
C=C1C(C)C2C(Cc3ccccc3)NC(=O)C23C(OC(C)=O)/C=C/C(C)(O)CC(C)C/C=C/C3C1O (stereo not given)	85% (active)	98% (active)	91.5% (active)	94% (active)	99% (active)	92.5% (active)	86% (active)	99% (active)	91.5% (active)	86% (active)	97% (active)	90.7% (active)	92% (active)	99% (active)	90.9% (active)	95% (active)	99% (active)	89.4% (active)
Nc1cccc([As]=S)c1 (stereo not given)	7%	99% (active)	98.5% (active)	11%	99% (active)	98.9% (active)	-9%	100% (active)	91.5% (active)	13%	98% (active)	96.9% (active)	-4%	99% (active)	98.8% (active)	15%	99% (active)	98.8% (active)
CN(CCCl)c1ccc(/C=C/C2=[N+](C)c3ccccc3C2(C)C)cc1	-6%	98% (active)	99.5% (active)	-3%	98% (active)	99.5% (active)	-6%	98% (active)	99.7% (active)	-2%	98% (active)	98.4% (active)	-3%	99% (active)	99.2% (active)	9%	98% (active)	98.7% (active)
O=C(CCl)OCc1ccccc1	1%	14%	34.1%	3%	21%	30.7%	0%	18%	10.3%	5%	10%	-21.9%	-3%	5%	5.4%	5%	20%	55%
IC(I)=C(I)I	98% (active)	93% (active)	88.5% (active)	100% (active)	96% (active)	92.2% (active)	99% (active)	96% (active)	91.9% (active)	99% (active)	96% (active)	90.8% (active)	100% (active)	95% (active)	90% (active)	99% (active)	91% (active)	90.1% (active)
CCOC(=O)C(c1ccsc1)P(=O)(OCC)OCC (stereo not given)	11%	60%	69.2%	-21%	74% (active)	66.7%	12%	53%	60.6%	19%	68%	57%	8%	87% (active)	67.3%	4%	84% (active)	60.9%
CCN1CCC(O)(c2ccc(Cl)cc2)C(C(=O)c2ccc(Cl)cc2)C1 (stereo not given)	-8%	65%	99% (active)	6%	74% (active)	97.8% (active)	3%	67%	98.8% (active)	-7%	93% (active)	97.2% (active)	18%	80% (active)	98.5% (active)	3%	77% (active)	98.5% (active)
ClCCN(CCCl)c1ccc(C2N(Cc3ccc(Cl)cc3)CCN2Cc2ccc(Cl)cc2)cc1	25%	86% (active)	79.4% (active)	44%	85% (active)	60.5%	53%	94% (active)	80.9% (active)	13%	85% (active)	46.9%	22%	71% (active)	48%	76% (active)	97% (active)	79.5% (active)
